Source: PubChem BioAssay (Tox21)
“And” between values parts separate entries of the source, which are not always exact repeats. Equal entries are not always repeated. Inconclusive results are not listed. Where a structure was tested more than once in an assay, its records may differ in their call. The source made the active and inactive calls. Unless noted, calls follow the shape of the dose curve; as a rule, active = well fitted curve in the direction sought with a large enough effect in the repeat runs; inconclusive = weak or mixed curves; inactive = no such curve, though single readings can be large; an effect the other way counts as inactive or inconclusive.

Experiments:
[1] = qHTS assay to identify small molecule antagonists of the estrogen receptor alpha (ER-alpha) signaling pathway using the BG1 cell line in the presence of 0.1 nM 17-beta-estradiol - cell viability counter screen (AID 1259241); also: nearly all actives have a fitted effect of over 40% in size
How it was run: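 Viability in VM7Luc4E2 cells after 22 hr compound exposure under 0.1 nM 17beta-estradiol stimulation, by CellTiter-Fluor.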

[2] = qHTS assay to identify small molecule antagonists of the androgen receptor (AR) signaling pathway using the MDA cell line in the presence of 0.5 nM R1881 - cell viability counter screen (AID 1259242); also: nearly all actives have a fitted effect of over 45% in size; also: potency is read from the fitted curve at half-maximal effect
How it was run: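 qHTS format. MDA-kb2 (MMTV-luc, AR/GR responsive) + cpd + 0.5 nM R1881 final, 16 hr 37C/0% CO2 → CellTiter-Fluor 30 min → fluorescence intensity.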

[3] = biological target: Estrogen receptor (Homo sapiens) (UniProt P03372); assay: qHTS assay to identify small molecule antagonists of the estrogen receptor alpha (ER-alpha) signaling pathway using the BG1 cell line in the presence of 0.1 nM 17-beta-estradiol (AID 1259244); also: nearly all actives have a fitted effect of over 50% in size; also: potency is read from the fitted curve at half-maximal effect
Chain of Estrogen receptor (Homo sapiens) (P03372 whole entry, looked up): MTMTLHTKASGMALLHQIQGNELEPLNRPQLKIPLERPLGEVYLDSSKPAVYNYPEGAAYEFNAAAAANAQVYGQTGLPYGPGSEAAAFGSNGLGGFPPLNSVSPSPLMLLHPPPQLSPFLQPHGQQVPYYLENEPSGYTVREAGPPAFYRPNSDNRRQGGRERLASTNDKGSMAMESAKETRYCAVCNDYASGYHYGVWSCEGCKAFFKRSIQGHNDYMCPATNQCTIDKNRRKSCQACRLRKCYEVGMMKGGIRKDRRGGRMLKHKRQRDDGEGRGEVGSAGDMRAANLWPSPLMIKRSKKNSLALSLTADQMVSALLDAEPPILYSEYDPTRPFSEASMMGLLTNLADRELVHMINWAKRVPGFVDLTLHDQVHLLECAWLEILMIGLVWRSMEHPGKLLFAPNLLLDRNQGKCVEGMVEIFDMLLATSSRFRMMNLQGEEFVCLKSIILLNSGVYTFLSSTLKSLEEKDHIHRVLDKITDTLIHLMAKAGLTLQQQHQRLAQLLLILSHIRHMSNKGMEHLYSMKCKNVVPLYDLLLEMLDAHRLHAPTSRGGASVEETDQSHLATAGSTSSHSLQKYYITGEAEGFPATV
How it was run: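 Reporter is a stably transfected luciferase under four estrogen responsive elements in VM7Luc4E2 cells expressing native full-length ER-alpha; inhibition of 0.1 nM (final) 17beta-estradiol-driven signal over 22 h is read by luminescence.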

[4] = qHTS assay to identify small molecule HDAC inhibitors (AID 1259364); also: potency is read from the fitted curve at half-maximal effect;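 also: wild-type HCT-116 cells with endogenous class I/II HDAC activity; nearly all actives have a fitted effect of over 45% in size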
How it was run: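 Quantitative high-throughput format: overnight-seeded HCT-116 cells got compounds for 2 hr at 37C; HDAC-Glo I/II reagent added, 30 min RT, luminescence measured.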

[5] = qHTS assay to identify small molecule HDAC inhibitors - cell viability counter screen (AID 1259365); also: series mostly up to about 92 µM; nearly all actives have a fitted effect of over 50% in size
How it was run: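 Cytotoxicity was gauged in wild-type HCT-116 cells after a brief 2hr treatment with DMSO-dissolved compounds at 37C and 5% CO2, using CellTiter-Glo luminescence developed for 30min at room temperature.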

[6] = qHTS assay to identify small molecule agonists of the sonic hedgehog signaling (Shh) pathway - cell viability counter screen (AID 1259366); also: nearly all actives have a fitted effect of over 50% in size; also: potency is read from the fitted curve at half-maximal effect
How it was run: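 Stable Gli1-Luc NIH/3T3 clone, 2,000 cells/well. Compound exposure 24hr at 37C. Read-out: CellTiter-Fluor fluorescence.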

[7] = qHTS assay to identify small molecule antagonists of the sonic hedgehog signaling (Shh) pathway - cell viability counter screen (AID 1259367); also: nearly all actives have a fitted effect of over 55% in size; also: potency is read from the fitted curve at half-maximal effect
How it was run: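 Conditioned medium drove Shh signaling in 3T3 Gli1-Luc cells exposed to compounds at 37C and 5% CO2. Viability was determined from CellTiter-Fluor fluorescence, with reagent incubated 1 hr after 23 hr of treatment.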

[8] = qHTS assay to identify small molecule agonists of the sonic hedgehog signaling (Shh) pathway (AID 1259368; calls by dose curve;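 also: NIH/3T3-derived 3T3Gli1-Luc cells carrying a stable Gli1-driven firefly luciferase reporter; series mostly up to about 92 µM; nearly all actives have a fitted effect of over 15% in size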)
How it was run: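 Quantitative high-throughput format using a Gli1-driven firefly luciferase reporter line derived from NIH/3T3 cells. After a 24 hr compound treatment at 37 C and 5% CO2, luminescence reported Gli1 response element activity.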

[9] = qHTS assay to identify small molecule antagonists of the sonic hedgehog signaling (Shh) pathway (AID 1259369; calls by dose curve; also: nearly all actives have a fitted effect of over 45% in size; also: potency is read from the fitted curve at half-maximal effect)
How it was run: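 Stable Gli1-Luc reporter NIH/3T3 clone; quantitative HTS in stimulated mode with conditioned medium. Luminescence measured after 24hr compound treatment at 37 C.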

[10] = biological target: Estrogen receptor beta (Homo sapiens) (UniProt Q92731); assay: qHTS assay to identify small molecule agonists of the estrogen receptor beta (ER-beta) signaling pathway (AID 1259377; active = well fitted activation curve with a large enough effect in the signal ratio in the repeat runs, not every such curve was filed as active; the % refers to the signal ratio)
Chain of Estrogen receptor beta (Homo sapiens) (Q92731 whole entry, looked up): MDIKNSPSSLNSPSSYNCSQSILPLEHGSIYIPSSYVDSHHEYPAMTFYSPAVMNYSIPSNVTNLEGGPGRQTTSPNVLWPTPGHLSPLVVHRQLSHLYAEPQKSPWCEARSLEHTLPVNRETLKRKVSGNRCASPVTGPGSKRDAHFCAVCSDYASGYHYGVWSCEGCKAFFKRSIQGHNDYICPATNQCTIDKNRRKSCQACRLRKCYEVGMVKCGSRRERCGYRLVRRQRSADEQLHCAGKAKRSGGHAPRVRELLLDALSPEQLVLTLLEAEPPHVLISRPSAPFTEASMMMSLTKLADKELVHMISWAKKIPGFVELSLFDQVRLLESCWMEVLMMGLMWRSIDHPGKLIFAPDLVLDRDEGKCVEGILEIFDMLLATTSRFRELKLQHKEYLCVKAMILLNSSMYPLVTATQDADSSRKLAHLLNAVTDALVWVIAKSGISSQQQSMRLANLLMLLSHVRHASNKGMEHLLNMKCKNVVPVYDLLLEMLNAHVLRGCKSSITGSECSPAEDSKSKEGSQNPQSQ
How it was run: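 Measured by fluorescence intensity from a B/G FRET beta-lactamase substrate (2 h, room temperature) in ER-beta-UAS-bla HEK293T cells treated with DMSO-dissolved compounds for 16 hr at 37C and 5% CO2.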

[11] = biological target: Estrogen receptor beta (Homo sapiens) (UniProt Q92731); assay: qHTS assay to identify small molecule antagonists of the estrogen receptor beta (ER-beta) signaling pathway (AID 1259378; active = well fitted inhibition curve with a large enough effect in the signal ratio in the repeat runs, not every such curve was filed as active; the % refers to the signal ratio; also: potency is read from the fitted curve at half-maximal effect)
How it was run: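 ER-beta-UAS-bla HEK293T (GripTite) cells in 2% charcoal-stripped FBS medium were preincubated 6 hr at 37C, dosed with compound, then stimulated with 1 nM E2 (final) for 16 hr; beta-lactamase reporter read by B/G FRET fluorescence after 2 hr substrate loading.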

[12] = qHTS assay to identify small molecule agonists of the androgen receptor (AR) signaling pathway in the presence of an antagonist - cell viability counter screen (AID 1259379); also: nearly all actives have a fitted effect of over 25% in size; also: potency is read from the fitted curve at half-maximal effect
How it was run: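 Nilutamide-containing (3.0uM final) MDA-kb2 cultures, 3,000 cells/well, were treated with compounds across 15 concentrations. After 16 hr at 37C with no CO2, cell viability was determined by CellTiter-Fluor fluorescence in the luciferase assay wells.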

[13] = qHTS assay to identify small molecule agonists of the estrogen receptor beta (ER-beta) signaling pathway - cell viability counter screen (AID 1259380); also: nearly all actives have a fitted effect of over 30% in size; also: potency is read from the fitted curve at half-maximal effect
How it was run: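 Steps: plate ER-beta-UAS-bla HEK293T cells, rest 6 hr; add compounds in DMSO; incubate 16 hr at 37C, 5% CO2; add FRET substrate 2 hr; add CellTiter-Glo, wait 30 min at room temperature; read luminescence.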

[14] = qHTS assay to identify small molecule antagonists of the estrogen receptor beta (ER-beta) signaling pathway - cell viability counter screen (AID 1259382); also: nearly all actives have a fitted effect of over 55% in size; also: potency is read from the fitted curve at half-maximal effect
How it was run: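 Viability is scored by CellTiter-Glo luminescence (30 min, room temperature) in ER-beta-UAS-bla HEK293T wells already read for reporter fluorescence. Compound exposure lasts 16 hr at 37C alongside 1nM 17-beta-estradiol in charcoal-stripped serum medium.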

[15] = biological target: Estrogen receptor (Homo sapiens) (UniProt P03372); assay: qHTS assay to identify small molecule agonists of the estrogen receptor alpha (ER-alpha) signaling pathway in the presence of an antagonist (AID 1259383; calls by dose curve; also: nearly all actives have a fitted effect of over 15% in size; also: potency is read from the fitted curve at half-maximal effect; as to activation: top concentration of the series differs between compounds)
How it was run: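 Readout was ERE-driven luciferase luminescence in VM7Luc4E2 cells, which express full-length ER-alpha endogenously. Compounds were tested at 15 concentrations for 22hr alongside 10.0nM ICI-182,780 (final concentration).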

[16] = qHTS assay to identify small molecule agonists or antagonists of the thyroid stimulating hormone receptor (TSHR) signaling pathway - wild type cell line counter screen (AID 1259384; calls by dose curve)
How it was run: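 Wild-type HEK293 cells were plated 18 h at 37 C/5% CO2, pin-dosed with compound plus Ro20-1724 medium, held 30 min at room temperature, then given cAMP-d2 and anti-cAMP-cryptate; fluorescence was read after 1 h. Fifteen concentrations, triplicate.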

[17] = biological target: Thyrotropin receptor (Homo sapiens) (UniProt P16473); assay: qHTS assay to identify small molecule antagonists of the thyroid stimulating hormone receptor (TSHR) signaling pathway (AID 1259385; calls by dose curve; also: nearly all actives have a fitted effect of over 20% in size)
Chain of Thyrotropin receptor (Homo sapiens) (P16473 whole entry, looked up): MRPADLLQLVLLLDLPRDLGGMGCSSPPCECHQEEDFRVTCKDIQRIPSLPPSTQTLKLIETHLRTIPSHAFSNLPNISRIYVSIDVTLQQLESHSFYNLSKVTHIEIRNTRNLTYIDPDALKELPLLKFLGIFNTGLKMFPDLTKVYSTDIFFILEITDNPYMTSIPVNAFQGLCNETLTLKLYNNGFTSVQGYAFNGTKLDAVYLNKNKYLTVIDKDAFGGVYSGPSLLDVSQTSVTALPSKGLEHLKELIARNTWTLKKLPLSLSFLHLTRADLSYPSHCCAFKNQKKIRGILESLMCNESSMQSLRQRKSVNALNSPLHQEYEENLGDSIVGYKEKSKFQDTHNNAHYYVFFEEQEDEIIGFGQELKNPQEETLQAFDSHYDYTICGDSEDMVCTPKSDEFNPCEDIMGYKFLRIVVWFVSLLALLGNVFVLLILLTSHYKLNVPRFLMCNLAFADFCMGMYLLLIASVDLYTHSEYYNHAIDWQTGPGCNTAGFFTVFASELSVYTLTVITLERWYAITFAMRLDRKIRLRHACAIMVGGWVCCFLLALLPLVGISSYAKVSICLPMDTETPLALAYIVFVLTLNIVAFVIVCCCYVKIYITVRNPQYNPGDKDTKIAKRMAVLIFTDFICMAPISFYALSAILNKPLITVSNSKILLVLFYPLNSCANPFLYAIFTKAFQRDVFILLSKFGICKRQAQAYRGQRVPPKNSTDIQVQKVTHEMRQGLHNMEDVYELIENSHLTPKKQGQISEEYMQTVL
How it was run: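 TSHR-HEK293 cells were plated and held 18 h at 37C/5% CO2, then given compound plus Ro20-1724 and stimulated with TSH at 1.5 ng/mL final. After 30 min at room temperature, cAMP was detected with cAMP-d2/anti-cAMP-cryptate (1 h) by fluorescence.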

[18] = qHTS assay to identify small molecule agonists of the estrogen receptor alpha (ER-alpha) signaling pathway in the presence of an antagonist - cell viability counter screen (AID 1259386);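 also: cells exposed to compounds for 22 h at 37 °C before the viability read; nearly all actives have a fitted effect of over 30% in size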; also: potency is read from the fitted curve at half-maximal effect
How it was run: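 In this counter screen, compound effects on VM7Luc4E2 viability were tested in the presence of the antagonist ICI-182,780 at 10.0nM final. Compounds were dosed at 15 concentrations, exposure lasted 22hr, and the CellTiter-Fluor signal was read.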

[19] = qHTS assay to identify small molecule phospholipidosis (PLD) inducers (AID 1259344; active = well fitted curve in the direction sought with a large enough effect; an effect the other way counts as inactive or inconclusive)
How it was run: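 After 4 h attachment on collagen I, HepG2 cells were dosed with compound alongside LipidTOX Red, kept 24 h at 37 C, fixed, and imaged for lamellar phospholipid pits.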

[20] = biological target: Androgen receptor (Homo sapiens) (UniProt P10275); assay: qHTS assay to identify small molecule antagonists of the androgen receptor (AR) signaling pathway using the MDA cell line in the presence of 0.5 nM R1881 (AID 1259243); also: nearly all actives have a fitted effect of over 50% in size; also: potency is read from the fitted curve at half-maximal effect
Chain of Androgen receptor (Homo sapiens) (P10275 whole entry, looked up): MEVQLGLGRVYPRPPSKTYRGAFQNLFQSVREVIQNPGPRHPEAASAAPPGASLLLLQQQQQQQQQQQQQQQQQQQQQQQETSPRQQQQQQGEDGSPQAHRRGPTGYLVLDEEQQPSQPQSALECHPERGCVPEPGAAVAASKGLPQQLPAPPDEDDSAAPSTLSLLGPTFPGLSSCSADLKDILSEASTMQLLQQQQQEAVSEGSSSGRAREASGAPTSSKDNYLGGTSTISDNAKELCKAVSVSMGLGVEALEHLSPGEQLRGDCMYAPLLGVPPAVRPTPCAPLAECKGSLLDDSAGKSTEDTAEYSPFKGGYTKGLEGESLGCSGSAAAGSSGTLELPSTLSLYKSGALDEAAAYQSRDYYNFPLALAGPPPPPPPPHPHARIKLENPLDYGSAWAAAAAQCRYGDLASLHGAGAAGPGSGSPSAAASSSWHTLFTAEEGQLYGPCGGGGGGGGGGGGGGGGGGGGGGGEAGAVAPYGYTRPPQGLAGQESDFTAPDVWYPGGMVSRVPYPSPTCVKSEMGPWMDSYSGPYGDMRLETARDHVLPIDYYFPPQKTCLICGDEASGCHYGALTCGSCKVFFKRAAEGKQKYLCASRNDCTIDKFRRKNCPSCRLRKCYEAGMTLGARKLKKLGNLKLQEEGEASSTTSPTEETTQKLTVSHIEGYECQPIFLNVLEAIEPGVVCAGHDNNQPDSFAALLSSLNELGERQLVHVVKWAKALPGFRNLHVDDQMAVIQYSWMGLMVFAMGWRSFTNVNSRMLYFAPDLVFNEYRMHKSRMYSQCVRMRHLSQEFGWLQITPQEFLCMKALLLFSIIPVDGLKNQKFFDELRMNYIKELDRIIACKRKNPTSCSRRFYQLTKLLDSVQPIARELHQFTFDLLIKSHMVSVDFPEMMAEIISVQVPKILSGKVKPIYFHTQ
How it was run: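 Antagonist mode quantitative HTS in MDA-kb2 MMTV-luciferase cells, agonist R1881 at 0.5 nM final, 16 hr exposure at 37C and 0% CO2, luminescent detection.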

Measured: Potency

CCN(N=O)C(N)=O
not listed: [19] | [20]
inactive: all other assays above

NCc1cccnc1
not listed: [10] | [11] | [12] | [20]
inactive: all other assays above

c1cc(OCC2CO2)ccc1Cc1ccc(OCC2CO2)cc1 (configuration not stated)
active: [6] 27.3 µM | [7] 61.1 µM | [9] 19.4 µM and 21.7 µM | [13] 48.6 µM
48.8 µM (active) and inactive: [14]
not listed: [4] | [10] | [11] | [19]
inactive: all other assays above

COP(=S)(OC)Oc1ccc([N+](=O)[O-])cc1
not listed: [12] | [18] | [19] | [20]
inactive: all other assays above

Nc1c(Cl)cc([N+](=O)[O-])cc1Cl
inactive and 27.3 µM (active): [3]
active: [20] 6.9 µM and 27.3 µM | [13] 61.5 µM and 27.3 µM
not listed: [14] | [16] | [17] | [18] | [19]
inactive: all other assays above

COP(=O)(OC)OC
61.6 µM (active) and inactive: [20]
not listed: [10] | [11] | [19]
inactive: all other assays above

O=C(O)CC[N+](=O)[O-]
not listed: [3] | [4] | [10] | [11] | [15] | [16] | [17] | [19]
inactive: all other assays above

Cc1ccccc1[N+](=O)[O-]
not listed: [12] | [19] | [20]
inactive: all other assays above

O=C(Nc1ccc(Br)cc1)c1cc(Br)cc(Br)c1O
active: [2] 13.3 µM | [3] 6.83 µM and 10.9 µM | [6] 30.5 µM | [9] 13.7 µM and 13.3 µM | [12] 21.6 µM and 19.3 µM and 29.8 µM | [13] 19.3 µM and 29.8 µM | [14] 24.3 µM | [18] 21.6 µM and 9.69 µM
inactive: [1] | [19] | [5] | [8] | [10] | [17]
2.42 µM (active) and inactive: [15]

CC1(C)C(C=C(Cl)Cl)C1C(=O)OC(C#N)c1cccc(Oc2ccccc2)c1 (configuration not stated)
not listed: [20]
inactive: all other assays above

CCc1cccc(CC)c1N(COC)C(=O)CCl
active: [20] 23.5 µM and 27.3 µM | [3] 47 µM | [6] 27.3 µM | [7] 59.1 µM | [9] 26.4 µM | [11] 30.6 µM
not listed: [10] | [13] | [16] | [17] | [19]
inactive: all other assays above

O=[N+]([O-])c1cccc2ccccc12
not listed: [19] | [20]
inactive: all other assays above

Nc1ccc(Cl)cc1N
active: [4] 19.3 µM | [13] 54.5 µM
inactive and 30.6 µM (active): [9]
not listed: [3] | [8] | [10] | [11] | [14] | [15] | [16]
inactive: all other assays above
